From PubChem BioAssay
The source made the active and inactive calls.

Legend:
[1] = system: Plasmodium falciparum Sir2 (PF13_0152, Sir2A); assay: Plasmodium falciparum Sir2A binding compounds – biochemical, small-molecule microarray, 635 nm fluorescence, primary screen (AID 1098); conditions: fluorescence 635 nm, higher = more signal;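 also: score merges spot fluorescence intensity with its signal-to-noise ratio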
[2] = probe aDKK1 binding to arrayed compounds – biochemical, biotinylated probe, 635/667 nm fluorescence, primary screen (AID 1099); conditions: small-molecule microarray, higher = more signal;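 also: score merges 667nm spot fluorescence with signal to noise across triplicate slides; reference of the scale not given here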
[3] = probe aCHRDL2 binding to arrayed compounds – biochemical, biotinylated probe, 635/667 nm fluorescence, primary screen (AID 1100); conditions: small-molecule microarray, higher = more signal
[4] = change in splice reporter luminescence, either direction, cell-based, HEK293, spliceosome inhibition project, primary screen (AID 1101); conditions: HEK293 splicing luciferase reporter, 24 h, higher = more signal, called active from +8 up or from −8 down;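 also: HEK293 cells carrying a splicing-competent luciferase reporter gene; test concentration not given here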
[5] = target: Fibroblast growth factor 10 (Homo sapiens) (UniProt O15520); assay: compounds binding fibroblast growth factor 10 – biochemical, small-molecule microarray, 635 nm fluorescence, primary screen (AID 1102); conditions: FGF10 binding, fluorescence 635 nm, higher = more signal
[6] = system: glycogen synthase kinase-3 (GSK3A per assay name; protocol says GSK3B); assay: compounds binding glycogen synthase kinase-3 – biochemical, small-molecule microarray, 635 nm fluorescence, GSK3A, primary screen (AID 1103); conditions: fluorescence 635 nm, higher = more signal; also: the record names both GSK3A and GSK3B
[7] = target: Epidermal growth factor receptor (Homo sapiens) (UniProt P00533); assay: compounds binding epidermal growth factor receptor – biochemical, small-molecule microarray, 635 nm fluorescence, primary screen (AID 1104); conditions: EGFR binding, higher = more signal;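 also: score merges 667 nm emission intensity with spot signal to noise over triplicate slides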
[8] = target: Follistatin-related protein 3 (Homo sapiens) (UniProt O95633); assay: compounds binding follistatin-related protein 3 – biochemical, small-molecule microarray, 635 nm fluorescence, primary screen (AID 1105); conditions: FSTL3 binding, higher = more signal;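 also: score merges emission near 667 nm and signal to noise per printed spot across three slides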
[9] = target: Dickkopf-related protein 1 (Homo sapiens) (UniProt O94907); assay: small molecules binding DKK1 protein – biochemical, small-molecule microarray, 635 nm fluorescence scan, primary screen (AID 1106); conditions: higher = more signal;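 also: score merges emission near 667 nm with signal to noise over three replicate slides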
[10] = system: Inhibin beta A chain (activin A); assay: small molecules binding activin A – biochemical, small-molecule microarray, 635 nm fluorescence scan, primary screen (AID 1107); conditions: INHBA, higher = more signal;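 also: mouse activin A protein probed at 4.33 µg/mL on printed slides; score merges bound-protein fluorescence near 667 nm with spot signal-to-noise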

Sequence of Epidermal growth factor receptor (Homo sapiens) (P00533 whole entry, looked up): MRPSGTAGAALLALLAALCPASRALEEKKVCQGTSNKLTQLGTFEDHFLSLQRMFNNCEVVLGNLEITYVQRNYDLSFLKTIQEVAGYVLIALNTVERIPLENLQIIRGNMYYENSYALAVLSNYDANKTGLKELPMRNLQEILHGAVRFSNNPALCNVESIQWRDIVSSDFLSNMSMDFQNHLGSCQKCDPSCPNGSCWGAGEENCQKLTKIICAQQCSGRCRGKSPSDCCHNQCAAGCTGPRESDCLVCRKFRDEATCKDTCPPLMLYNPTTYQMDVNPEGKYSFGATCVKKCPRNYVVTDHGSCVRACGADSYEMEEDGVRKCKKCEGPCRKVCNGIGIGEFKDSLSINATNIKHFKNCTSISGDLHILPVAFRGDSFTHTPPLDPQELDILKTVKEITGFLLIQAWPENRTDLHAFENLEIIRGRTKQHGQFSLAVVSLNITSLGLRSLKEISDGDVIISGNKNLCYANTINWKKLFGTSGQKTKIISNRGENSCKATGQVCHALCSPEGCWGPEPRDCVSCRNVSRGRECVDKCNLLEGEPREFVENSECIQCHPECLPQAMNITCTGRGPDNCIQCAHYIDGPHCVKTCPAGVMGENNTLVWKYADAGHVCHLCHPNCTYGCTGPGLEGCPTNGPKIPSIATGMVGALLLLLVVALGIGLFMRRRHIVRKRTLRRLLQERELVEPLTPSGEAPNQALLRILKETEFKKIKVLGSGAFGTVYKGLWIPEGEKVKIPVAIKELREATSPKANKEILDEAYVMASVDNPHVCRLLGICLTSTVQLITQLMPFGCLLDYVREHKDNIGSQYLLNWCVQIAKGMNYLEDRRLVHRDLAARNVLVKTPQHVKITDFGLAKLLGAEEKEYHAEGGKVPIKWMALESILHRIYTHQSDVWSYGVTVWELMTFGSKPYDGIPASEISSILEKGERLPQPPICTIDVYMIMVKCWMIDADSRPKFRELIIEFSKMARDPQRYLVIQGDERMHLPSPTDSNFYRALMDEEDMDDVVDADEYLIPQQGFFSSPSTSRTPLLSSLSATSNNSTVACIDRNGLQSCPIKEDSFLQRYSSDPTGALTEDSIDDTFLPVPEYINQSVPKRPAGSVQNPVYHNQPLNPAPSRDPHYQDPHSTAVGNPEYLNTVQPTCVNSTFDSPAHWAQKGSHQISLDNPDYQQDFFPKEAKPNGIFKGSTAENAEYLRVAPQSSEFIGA
Sequence of Follistatin-related protein 3 (Homo sapiens) (O95633 whole entry, looked up): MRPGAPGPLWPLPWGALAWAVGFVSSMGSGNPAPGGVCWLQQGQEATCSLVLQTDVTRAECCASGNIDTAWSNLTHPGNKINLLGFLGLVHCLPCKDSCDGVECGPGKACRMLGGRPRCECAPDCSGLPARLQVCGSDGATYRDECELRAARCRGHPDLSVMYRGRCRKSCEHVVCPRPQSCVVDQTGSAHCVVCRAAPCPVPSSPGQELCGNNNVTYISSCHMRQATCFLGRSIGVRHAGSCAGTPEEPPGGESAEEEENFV
Sequence of Dickkopf-related protein 1 (Homo sapiens) (O94907 whole entry, looked up): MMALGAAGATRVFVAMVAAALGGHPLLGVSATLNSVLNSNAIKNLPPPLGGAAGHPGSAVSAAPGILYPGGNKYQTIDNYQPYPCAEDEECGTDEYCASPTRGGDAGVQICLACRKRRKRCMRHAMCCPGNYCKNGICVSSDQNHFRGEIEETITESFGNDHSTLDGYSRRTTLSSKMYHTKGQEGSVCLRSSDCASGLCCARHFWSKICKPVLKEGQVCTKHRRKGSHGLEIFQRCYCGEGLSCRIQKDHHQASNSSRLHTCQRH
Sequence of Fibroblast growth factor 10 (Homo sapiens) (O15520 whole entry, looked up): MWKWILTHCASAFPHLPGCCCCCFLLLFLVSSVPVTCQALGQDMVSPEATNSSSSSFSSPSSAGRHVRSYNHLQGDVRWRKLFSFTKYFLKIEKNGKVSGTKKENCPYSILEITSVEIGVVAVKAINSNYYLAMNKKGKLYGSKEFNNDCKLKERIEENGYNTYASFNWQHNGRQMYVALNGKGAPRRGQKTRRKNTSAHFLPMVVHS

Row | SMILES | composite z-score [1] | composite z-score [2] | composite z-score [3] | z-score [4] | composite z-score [5] | composite z-score [6] | composite z-score [7] | composite z-score [8] | composite z-score [9] | composite z-score [10]
1 | COc1ccc(COC(=O)NN=C2C[C@@H](O)[C@@H](O)[C@@H]3[C@@H]4C(=O)N(C5CCCCC5)C(=O)[C@@H]4CC[C@@H]23)cc1 | -0.123 | 0.202 | 1.38 | 0.299 (inactive) | -0.28 | -0.145 | -0.583 | -0.248 | -0.88 | 0.105
2 | COC(=O)CC=C[C@@H](C)[C@@H](C=NOC[C@@H](C)[C@H](OCc1ccccc1)C(C)C)NS(=O)(=O)c1ccc(C)cc1 | -0.196 | -0.439 | -0.75 | -0.21 (inactive) | -0.714 | -1.15 | -0.0573 | -0.888 | 0.0424 | 0.168
3 | CC(CCN1CCCc2nc(C)c(C)cc21)=NOC[C@@H](C)[C@H](OCc1ccccc1)C(C)C | -0.438 | -0.359 | -0.623 | -0.81 (inactive) | -0.569 | -0.715 | -0.771 | -0.413 | -0.265 | 0.356
4 | O=C1[C@H]2[C@H]3[C@H](O)[C@H](O)CC(=NO[C@@H]4O[C@H](CO)[C@@H](O)[C@H](O)[C@H]4O)[C@@H]3CC[C@H]2C(=O)N1C[C@@H]1CCCO1 | 0.355 | -0.29 | -0.565 | -1.45 (inactive) | 0.784 | 0.839 | 0.448 | 0.738 | 0.35 | -0.808
5 | C[C@@H](c1ccccc1)N1C(=O)[C@H]2[C@H]3[C@H](O)[C@H](O)CC(=NOCc4ccccc4)[C@@H]3CC[C@H]2C1=O | -0.139 | 1.19 | 1.31 | 0.36 (inactive) | -0.222 | -0.187 | -0.169 | -0.909 | -1 | 0.549
6 | CC1(C)O[C@H]2O[C@H]([C@H](O)CON=C3[C@H]4CCn5c(=O)n(-c6ccccc6)c(=O)n5[C@H]4[C@H](O)[C@@H]4O[C@H]34)[C@H](O)[C@H]2O1 | 0.378 | -0.179 | -0.181 | 0.407 (inactive) | 0.174 | 0.085 | 0.249 | 0.422 | 0.0043 | 0.695
7 | CC(C)(C)N1C(=O)[C@H]2[C@H]3[C@H](O)[C@H](O)CC(=NNC(=O)OCc4ccccc4)[C@H]3CC[C@H]2C1=O | -0.195 | 0.0773 | -0.525 | -0.422 (inactive) | 0.72 | 0.792 | 0.208 | 0.889 | 0.608 | -1.06
8 | CC(C)CON=C1C[C@@H](O)[C@@H](O)[C@@H]2[C@@H]3C(=O)N([C@@H](C)c4ccccc4)C(=O)[C@@H]3CC[C@@H]12 | -0.201 | 0.083 | 0.767 | 0.226 (inactive) | 0.266 | -0.0708 | 0.191 | -0.279 | -0.24 | 0.467
9 | CCN1C(=O)[C@H]2[C@H]3[C@H](O)[C@H](O)CC(=NOC[C@@H](O)COCc4ccco4)[C@H]3CC[C@H]2C1=O | 0.667 | -1 | -2.16 | 0.0809 (inactive) | -0.169 | 0.797 | 0.816 | 0.757 | 1.39 | 1.45
10 | O=C1CCCC=C1C(O)c1ccc([N+](=O)[O-])cc1 (stereo not given) | -0.805 | -0.0341 | -0.429 | -0.337 (inactive) | 0.59 | 0.288 | 0.406 | 0.211 | 0.133 | 0.478
11 | CCOC(=O)CCN1C(=O)[C@H]2[C@H]3[C@H](O)[C@H](O)CC(=NOCC(C)C)[C@@H]3CC[C@H]2C1=O | 0.816 | -0.823 | -1.74 | 0.66 (inactive) | -0.0809 | 1.06 | 0.406 | 1.04 | 1.78 | 1.28
12 | CC(CCN1CCc2nc(-c3ccccc3)c(-c3ccccc3)cc2C1)=NOC(C)CN1CCCc2nc(C)c(C)cc21 (stereo not given) | 0.934 | 0.196 | -0.218 | 1.12 (inactive) | 0.942 | 1.02 | 0.603 | 1.02 | 0.732 | 0.858
13 | COC(=O)[C@H](C)NC(=O)CCC1CC(OC(=O)NCc2cccc3ccccc23)CC2(CCCC(COC(=O)NCCCN3CCCC3=O)O2)O1 (stereo not given in full) | 0.666 | -0.102 | -0.279 | -0.915 (inactive) | 0.92 | 1.17 | 0.929 | 0.91 | 0.77 | -0.503
14 | O=C1[C@H]2[C@H]3[C@H](O)[C@H](O)CC(=NOC[C@@H](O)COCc4ccco4)[C@@H]3CC[C@H]2C(=O)N1c1cccc(Oc2ccccc2)c1 | -0.042 | -0.334 | -0.885 | -0.33 (inactive) | -0.25 | -0.91 | -0.094 | -0.213 | 0.461 | 0.831
15 | COC(=O)[C@H](C)NC(=O)CCC1CC(OC(=O)NCCc2ccc(F)cc2)CC2(CCCC(COC(=O)NCc3ccccc3)O2)O1 (stereo not given in full) | 0.768 | -0.128 | -0.37 | -0.114 (inactive) | 0.834 | 1.28 | 0.462 | 1.29 | 0.477 | 0.0384
16 | COc1ccc(COC(=O)NN=C2C[C@@H](O)[C@@H](O)[C@@H]3[C@@H]4C(=O)N([C@@H](C)c5ccccc5)C(=O)[C@@H]4CC[C@@H]23)cc1 | 0.397 | 0.0429 | -0.305 | 0.158 (inactive) | 0.132 | -0.111 | 0.362 | 0.192 | 0.244 | 0.878
17 | CCCNC(=O)OC[C@H]1O[C@H](CCON=C[C@@H](C)[C@H](OCc2ccccc2)C(C)C)C=C[C@@H]1Oc1ccc(OC)cc1 | -0.369 | -0.275 | -0.228 | -1.54 (inactive) | -0.302 | -1.32 | 0.332 | -0.245 | 0.159 | 0.33
